Hit rate of the full screen: of about 5,500 compounds, about 2,000 (36%) were called active. Inconclusive results (about 18%) are left out. Cut-off read from the data, not from the text of the source: active = normalized growth mostly below about 0.91 (no sharp cut-off); inconclusive = no clear call, values can overlap the other calls; inactive = mostly above about 0.92. The list shows a part of the results.
Experiment: chemical genetic growth profiling, strain panel (AID 1159580);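 note: tested at 20 µM; growth read once vehicle control cultures reached saturation at 30 °C; 1 = growth at the plate median or of vehicle wells; lower values mean less growth of the strain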
Conditions: growth OD

Measured: normalized growth

CNC(=O)Oc1cccc2c1OC(C)(C)O2
inactive: S. cerevisiae deletion strains, locus YJR043C, strain POL32, active compounds read low 1.01 | S. cerevisiae deletion strains, locus YJR075W, strain HOC1, active compounds read low 1.01 | S. cerevisiae deletion strains, locus YKL009W, strain mrt4, active compounds read low 1.02 | S. cerevisiae deletion strains, locus YKL068W, active compounds read low 1 | S. cerevisiae deletion strains, locus YKL085W, strain MDH1 (second series), active compounds read low 1 | S. cerevisiae deletion strains, locus YKL085W, strain MDH1, active compounds read low 1 | S. cerevisiae deletion strains, locus YKL160W, strain elf1, active compounds read low 0.994 | S. cerevisiae deletion strains, locus YKL190W, strain CNB1, active compounds read low 1.02 | S. cerevisiae deletion strains, locus YKR001C, strain vps1, active compounds read low 1.01 | S. cerevisiae deletion strains, locus YKR026C, strain gcn3, active compounds read low 1 | S. cerevisiae deletion strains, locus YKR091W, strain srl3, active compounds read low 1 | S. cerevisiae deletion strains, locus YLL001W, strain dnm1, active compounds read low 0.992 | S. cerevisiae deletion strains, locus YLL026W, active compounds read low 0.998 | S. cerevisiae deletion strains, locus YLL041C, strain sdh2, active compounds read low 0.999 | S. cerevisiae deletion strains, locus YLR027C, strain aat2, active compounds read low 0.99 | S. cerevisiae deletion strains, locus YLR039C, strain RIC1, active compounds read low 1.1 | S. cerevisiae deletion strains, locus YLR058C, strain SHM2, active compounds read low 1.02 | S. cerevisiae deletion strains, locus YLR102C, strain apc9, active compounds read low 0.991 | S. cerevisiae deletion strains, locus YLR221C, strain rsa3, active compounds read low 1 | S. cerevisiae deletion strains, locus YLR258W, strain gsy2, active compounds read low 1 | S. cerevisiae deletion strains, locus YLR262C, strain YPT6 (second series), active compounds read low 1.03 | S. cerevisiae deletion strains, locus YLR262C, strain YPT6, active compounds read low 1.14 | S. cerevisiae deletion strains, locus YLR268W, strain sec22, active compounds read low 0.998 | S. cerevisiae deletion strains, locus YLR320W, strain mms22, active compounds read low 0.986 | S. cerevisiae deletion strains, locus YLR330W, strain CHS5, active compounds read low 1.02 | S. cerevisiae deletion strains, locus YLR342W, strain FKS1 (second series), active compounds read low 0.991 | S. cerevisiae deletion strains, locus YLR342W, strain FKS1, active compounds read low 0.997 | S. cerevisiae deletion strains, locus YLR357W, strain rsc2, active compounds read low 1.05 | S. cerevisiae deletion strains, locus YLR370C, strain arc18, active compounds read low 1.01 | S. cerevisiae deletion strains, locus YLR371W, strain rom2, active compounds read low 0.989 | S. cerevisiae deletion strains, locus YLR384C, strain iki3, active compounds read low 1.01 | S. cerevisiae deletion strains, locus YLR418C, strain cdc73, active compounds read low 0.9 | S. cerevisiae deletion strains, locus YML016C, strain PPZ1, active compounds read low 1.02 | S. cerevisiae deletion strains, locus YML032C, strain rad52, active compounds read low 0.992 | S. cerevisiae deletion strains, locus YML120C, strain ndi1, active compounds read low 1.01 | S. cerevisiae deletion strains, locus YML124C, strain tub3, active compounds read low 0.998 | S. cerevisiae deletion strains, locus YMR058W, strain fet3, active compounds read low 0.999 | S. cerevisiae deletion strains, locus YMR078C, strain ctf18, active compounds read low 0.99 | S. cerevisiae deletion strains, locus YMR125W, strain sto1, active compounds read low 1 | S. cerevisiae deletion strains, locus YMR129W, active compounds read low 0.996 | S. cerevisiae deletion strains, locus YMR205C, strain PFK2, active compounds read low 0.976 | S. cerevisiae deletion strains, locus YMR223W, strain ubp8, active compounds read low 0.985 | S. cerevisiae deletion strains, locus YMR231W, strain pep5, active compounds read low 0.995 | S. cerevisiae deletion strains, locus YMR263W, strain SAP30, active compounds read low 1.02 | S. cerevisiae deletion strains, locus YMR307W, strain GAS1, active compounds read low 1.05 | S. cerevisiae deletion strains, locus YNL067W, strain RPL9B, active compounds read low 1.02 | S. cerevisiae deletion strains, locus YNL071W, strain lat1, active compounds read low 1 | S. cerevisiae deletion strains, locus YNL128W, strain TEP1, active compounds read low 1.03 | S. cerevisiae deletion strains, locus YNL153C, strain GIM3, active compounds read low 1.01 | S. cerevisiae deletion strains, locus YNL209W, strain ssb2, active compounds read low 0.996 | S. cerevisiae deletion strains, locus YNL233W, strain BNI4, active compounds read low 1.02 | S. cerevisiae deletion strains, locus YNL248C, strain rpa49, active compounds read low 0.991 | S. cerevisiae deletion strains, locus YNL250W, strain rad50, active compounds read low 0.997 | S. cerevisiae deletion strains, locus YNL271C, strain bni1, active compounds read low 1 | S. cerevisiae deletion strains, locus YNL298W, strain CLA4, active compounds read low 0.998 | S. cerevisiae deletion strains, locus YNL307C, strain MCK1, active compounds read low 0.984 | S. cerevisiae deletion strains, locus YNL322C, strain KRE1 (second series), active compounds read low 0.999 | S. cerevisiae deletion strains, locus YNL322C, strain KRE1, active compounds read low 1.02 | S. cerevisiae deletion strains, locus YNR049C, strain mso1, active compounds read low 1 | S. cerevisiae deletion strains, locus YNR052C, strain pop2, active compounds read low 0.996 | S. cerevisiae deletion strains, locus YOL006C, strain TOP1, active compounds read low 1.02 | S. cerevisiae deletion strains, locus YOL012C, strain htz1 1.24 | S. cerevisiae deletion strains, locus YOL147C, strain pex11, active compounds read low 0.993 | S. cerevisiae deletion strains, locus YOR001W, strain rrp6, active compounds read low 0.981 | S. cerevisiae deletion strains, locus YOR061W, strain CKA2, active compounds read low 1.02 | S. cerevisiae deletion strains, locus YOR069W, strain VPS5, active compounds read low 1.01 | S. cerevisiae deletion strains, locus YOR070C, strain gyp1, active compounds read low 0.991 | S. cerevisiae deletion strains, locus YOR080W, strain dia2, active compounds read low 1 | S. cerevisiae deletion strains, locus YOR083W, strain WHI5, active compounds read low 1 | S. cerevisiae deletion strains, locus YOR106W, strain vam3, active compounds read low 0.987 | S. cerevisiae deletion strains, locus YOR136W, strain idh2, active compounds read low 0.983 | S. cerevisiae deletion strains, locus YOR144C, strain elg1, active compounds read low 0.999 | S. cerevisiae deletion strains, locus YOR184W, strain ser1, active compounds read low 1.01 | S. cerevisiae deletion strains, locus YOR265W, strain rbl2, active compounds read low 1.01 | S. cerevisiae deletion strains, locus YOR270C, strain vph1, active compounds read low 0.953 | S. cerevisiae deletion strains, locus YOR290C, strain snf2, active compounds read low 0.959 | S. cerevisiae deletion strains, locus YOR316C, strain cot1, active compounds read low 0.995 | S. cerevisiae deletion strains, locus YPL051W, strain arl3, active compounds read low 0.997 | S. cerevisiae deletion strains, locus YPL055C, strain LGE1, active compounds read low 1.03 | S. cerevisiae deletion strains, locus YPL078C, strain atp4, active compounds read low 0.988 | S. cerevisiae deletion strains, locus YPL106C, strain sse1, active compounds read low 1.08 | S. cerevisiae deletion strains, locus YPL240C, strain hsp82, active compounds read low 1 | S. cerevisiae deletion strains, locus YPL241C, strain CIN2, active compounds read low 1.02 | S. cerevisiae deletion strains, locus YPR119W, strain clb2, active compounds read low 0.993 | S. cerevisiae deletion strains, locus YPR141C, strain kar3, active compounds read low 0.993 | S. cerevisiae deletion strains, locus YPR163C, strain tif3, active compounds read low 0.988 | S. cerevisiae deletion strains, locus YPR167C, strain met16, active compounds read low 0.993 | S. cerevisiae deletion strains, strain wtn01, active compounds read low 0.99 | S. cerevisiae strains, strain wild type, active compounds read low 1.01

From PubChem BioAssay AID1159580 (chemical genetic matrix, 2015)
